Where “and” joins values, the source holds several entries; their conditions need not be identical. Identical values can stand only once. Inconclusive results are not listed. Calls of active or inactive are those of the source. Unless noted, calls come from the whole dose curve; as a rule, active = well fitted curve in the direction sought with a large enough effect; inconclusive = small, poorly fitted or top-dose-only effect, or another doubt; inactive = no such curve, though single readings can be large; an effect the other way counts as inactive or inconclusive.
How the values were obtained:
[1] = Cell Viability - Jurkat (AID 426;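 active = dose-dependent loss of cell ATP signal giving a full or clear fitted curve, ranked by lower potency value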;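 note: potency is the fitted concentration of half-maximal effect; cells exposed to compound for 40 hours at 37 °C before ATP read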); details: qHTS
Outline: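 Cells of the human T-cell leukemia line Jurkat (E6-1) are seeded at 5000 per well, treated with compound across a concentration range for 40 hours at 37 °C, then lysed with CellTiter-Glo; luminescence reports ATP.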

[2] = Cellular Toxicity (caspase-3) Jurkat (AID 655); details: Jurkat caspase-3 activation, luminescence; caspase-3 activation: at 92.2 µM (top of the series), DMSO = 0%, tamoxifen = 100%;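 note: cells exposed to compound for 16 h at 37 °C before reading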; note: potency is the fitted concentration of half-maximal effect
Outline: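 Jurkat cells (5000/well) in complete medium exposed 16 h at 37 C; caspase-3/7 activity read by Caspase-Glo luminescence after 20 min at room temperature. Normalized to DMSO and 100 uM tamoxifen; AC50 from Hill fits.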

[3] = Cellular Toxicity (caspase-3) BJ (AID 658); details: BJ fibroblasts, luminescence; Potency: caspase-3 activation; series mostly up to 91.7 µM;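 note: 0% = DMSO basal and 100% = 10 µM staurosporine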
Outline: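 qHTS, BJ fibroblasts, 1000 cells/well; 5 hr preincubation, 16 hr compound, 37 °C; Caspase-Glo 3/7 reagent, 1 hr RT; luminescence. DMSO = 0%, 10 uM staurosporine = 100%. Hill-equation AC50.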

[4] = Cell Viability - LYMP1-002 - Assay at 16 hr (AID 948); details: LYMP1-002 lymphoblastoid cell viability; series mostly up to 92.2 µM; note: potency is the fitted concentration of half-maximal effect
Outline: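 LYMP1-002 human lymphoblastoid cells, 2500/well, were treated with compounds for 16 hr at 37 C in complete medium. Viability was read as intracellular ATP by CellTiter-Glo luminescence, and AC50 was derived from a Hill fit to concentration-response data.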

[5] = Cell Viability - LYMP2-003 (AID 965); details: LYMP2-003 lymphoblastoid cell viability; series mostly up to 92.2 µM;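 note: cells exposed to compounds for 24 h before reading; nearly all actives have a fitted effect of over 50% in size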; note: potency is the fitted concentration of half-maximal effect
Outline: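 Human lymphoblastoid LYMP2-003 cells, 2500/well, exposed to compounds for 24 h at 37 C in complete medium. Viability read as intracellular ATP by CellTiter-Glo luminescence; AC50 from Hill-equation fits of qHTS concentration-response data.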

[6] = target: Voltage-gated inwardly rectifying potassium channel KCNH2 (Homo sapiens) (UniProt Q12809); assay: qHTS Assay for Small Molecule Inhibitors of the Human hERG Channel Activity (AID 588834); details: U2OS BacMam hERG, FluxOR thallium flux fluorescence; series mostly up to 92.2 µM;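 note: top concentration of the series differs between compounds; % is set by controls: 0 for no effect and ±100 for the full control effect; lower thallium flux fluorescence means stronger hERG block; nearly all actives have a fitted effect of over 50% in size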
Outline: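 Thallium serves as surrogate for K+ influx through BacMam-delivered hERG in U2OS cells. Compounds are added for about 10 minutes after dye loading; stimulation buffer then starts flux, monitored kinetically on FDSS.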

[7] = qHTS assay for small molecule activators of the nuclear factor-kappa B (NF-kB) signaling pathway (AID 651749; active = well fitted activation curve with a large enough effect in the signal ratio; the % refers to the signal ratio; note: % of control where 0% means no effect); details: NF-kB-bla ME-180 cells, beta-lactamase FRET ratio, 16 h; stronger effect = higher value
Outline: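 In this qHTS format, compounds acting as activators increase NF-kB-driven beta-lactamase in ME-180 cells, measured as disrupted FRET after 16 hr exposure at 37C and 5% CO2.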

[8] = target: Tumor necrosis factor (Homo sapiens) (UniProt P01375); assay: qHTS assay to identify small molecules that stimulate Tumor Necrosis Factor-alpha (TNF-alpha) secretion (AID 651757; active = well fitted curve in the direction sought with a large enough effect in the signal ratio; the % refers to the signal ratio; note: 0% is about no effect); details: Human cells, HTRF 665/615 ratio; series mostly up to 92.2 µM
Outline: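 Human monocytic THP-1 cells are plated, treated with compound and held at 37 C for 17 hrs. Labeled anti-TNF-alpha antibody mixture is then added; after 3 hr at room temperature, TR-FRET signal reports secreted TNF-alpha.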

[9] = target: Cytochrome P450 3A4 (Homo sapiens) (UniProt P08684); assay: qHTS Assay for Inhibitors and Substrates of Cytochrome P450 3A4 (AID 884); details: recombinant CYP3A4, Luciferin-PPXE luminescence; series mostly up to 57.1 µM; note: % is set by controls: 0 for no effect and ±100 for the full control effect; nearly all actives have a fitted effect of over 50% in size
Outline: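 Luminescent readout of luciferin produced by CYP3A4 (20 nM) dealkylation of Luciferin-PPXE, 25 uM (its KM). NADPH-driven reaction ran 60 min at RT after 10 min compound preincubation; data scaled to 57 uM ketoconazole as 100% inhibition.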

[10] = Cell Viability - LYMP1-002 - Assay at 24 hr (AID 993); details: LYMP1-002 lymphoblastoid cells viability; series mostly up to 92.2 µM; note: % is set by controls: 0 for no effect and ±100 for the full control effect
Outline: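 Acute toxicity is measured as concentration-dependent loss of cellular ATP in a human lymphoblastoid line (Coriell LYMP1-002) after 24 h treatment in complete medium. ATP is quantified by luciferase luminescence and AC50 derived by Hill modelling.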

[11] = target: Estrogen receptor (Homo sapiens) (UniProt P03372); assay: qHTS assay for small molecule antagonists of estrogen receptor alpha signaling (AID 588513; active = well fitted curve in the direction sought with a large enough effect in the signal ratio, with a control signal flat, not every such curve was filed as active; the % refers to the signal ratio; note: % is set by controls: 0 for no effect and ±100 for the full control effect); details: ER-alpha-UAS-bla HEK293, beta-lactamase ratio, antagonist mode; series mostly up to 76.9 µM
Outline: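 ER-alpha-UAS-bla GripTite HEK 293 cells in 2% charcoal/dextran-treated FBS medium; compounds titrated (1:2, duplicate), then stimulated with 0.5 nM 17-beta-estradiol for 18 h at 37C. CCF4 beta-lactamase fluorescence; Hill-fit IC50 and efficacy.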

[12] = target: Vitamin D3 receptor (Homo sapiens) (UniProt P11473); assay: qHTS assay for small molecule agonists of vitamin D receptor signaling (AID 588543; calls by dose curve; note: potency is the fitted concentration of half-maximal effect;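 for activation: 0% = DMSO basal and 100% = reference agonist control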); details: HEK293T VDR-UAS-bla, beta-lactamase ratio, 16 h; series mostly up to 76.8 µM
Outline: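 VDR-UAS-bla HEK293T cells, 2000/well, 2% charcoal-stripped FBS; compound titration 16 h at 37 C; CCF4 beta-lactamase ratio read. Normalized to 50 nM 1-alpha,25-dihydroxyvitamin D3 (100%) and DMSO; Hill fit gives EC50, efficacy.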

[13] = qHTS assay for small molecule agonists of the antioxidant response element (ARE) signaling pathway (AID 651741; active = well fitted activation curve with a large enough effect in the signal ratio; the % refers to the signal ratio; note: potency is the fitted concentration of half-maximal effect; for activation: % of control where 0% means no effect); details: HepG2 ARE-bla reporter, beta-lactamase FRET ratio, 16 h; series mostly up to 96 µM
Outline: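 Stably integrated ARE-beta-lactamase reporter HepG2 cells; 16 h compound incubation, 37 C; LiveBLAzer FRET substrate 2 h at room temperature; fluorescence intensity.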

[14] = qHTS assay for small molecule antagonists of the retinoid-related orphan receptor gamma (ROR-gamma) signaling pathway - cell viability counter screen (AID 720652; active = well fitted curve in the direction sought with a large enough effect in the repeat runs; an effect the other way counts as inactive or inconclusive;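 note: compound exposure lasted 16 hr before ATP read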; note: potency is the fitted concentration of half-maximal effect); details: RORgamma reporter cell line viability counter screen; series mostly up to 92.2 µM
Outline: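 Steps: seed CHO cells bearing TET-inducible ROR and ROR response element-luciferase; rest 5 hr at 37 C; add compound, then doxycycline; incubate 16 hr; add CellTiter-Glo and read luminescence as ATP-based viability.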

[15] = qHTS assay for small molecule activators of the human pregnane X receptor (PXR) signaling pathway (AID 720659; call rule not given here; note: 0% is about no effect); details: DPX-2 HepG2 CYP3A4-luciferase, 24 h; series mostly up to 92.3 µM
[16] = Cell Viability - Hek293 (AID 427;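 active = compounds whose dose-response curve shows a full or clear partial loss of cell viability, called from curve shape rather than a numeric limit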;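 note: potency is the fitted concentration of half-maximal effect; cells exposed to compound for 40 hours at 37 °C before reading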); details: qHTS
Outline: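 Luminescent ATP read-out (CellTiter-Glo, 20 min RT) after 40 hr compound exposure at 37 °C in complete medium. Signal normalized to DMSO (basal) and 100 uM tamoxifen (100% inhibition); concentration-response fitted with the standard Hill equation to give AC50.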

[17] = Cellular Toxicity (caspase-3) Hek293 (AID 664); details: HEK293 caspase-3 activation, DMSO = 0%, 100 µM tamoxifen = 100%; at 92.2 µM (top of the series);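 note: cells exposed to compound for 16 h at 37 °C before readout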
Outline: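 qHTS, HEK293 (human embryonic kidney), 16 h cpd exposure in complete medium. Caspase-3/7 activation = luminescence increase; normalized to DMSO/100 uM tamoxifen; Hill-fit AC50.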

[18] = target: Peroxisome proliferator-activated receptor gamma (Homo sapiens) (UniProt P37231); assay: qHTS assay for small molecule agonists of peroxisome proliferator-activated receptor gamma signaling (AID 588536; active = well fitted curve in the direction sought with a large enough effect in the signal ratio, with a control signal flat, not every such curve was filed as active; the % refers to the signal ratio;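 note: 0% = DMSO basal wells and 100% = rosiglitazone at 2 µM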); details: HEK293 PPARg-UAS-bla, beta-lactamase ratio, 16 h, percent of rosiglitazone response, DMSO as zero; series mostly up to 76.7 µM
Outline: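 Compound treatment: 16 h, 37 C, HEK293 GeneBLAzer cells. Detection: CCF4, 2 h RT. Values: Hill-fit EC50, efficacy as % of 2 uM rosiglitazone.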

[19] = qHTS assay for small molecule activators of the p53 signaling pathway (AID 651743; active = well fitted activation curve with a large enough effect in the signal ratio, not every such curve was filed as active; the % refers to the signal ratio; note: potency is the fitted concentration of half-maximal effect; for activation: % of control where 0% means no effect); details: HCT-116 p53RE-bla, beta-lactamase FRET ratio, 16 h; activation: stronger effect = higher value
Outline: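 Following 16 hours of compound exposure at 37 C, HCT-116 cells bearing the p53RE-bla reporter were loaded with LiveBLAzer B/G FRET substrate for 2 hours at room temperature and fluorescence intensity was recorded.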

[20] = target: Nuclear receptor ROR-gamma (Homo sapiens) (UniProt P51449); assay: qHTS assay for small molecule antagonists of the retinoid-related orphan receptor gamma (ROR-gamma) signaling pathway (AID 651802); details: ROR-gamma antagonist cell reporter assay; series mostly up to 92.2 µM; note: nearly all actives have a fitted effect of over 60% in size; note: potency is the fitted concentration of half-maximal effect
Outline: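 Steps: cells dispensed; compound or DMSO transferred by pin tool; doxycycline added to induce the ROR response element-driven luciferase; plates held 16hr at 37C; ONE-Glo added and luminescence measured.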

Sequence of Vitamin D3 receptor (Homo sapiens) (P11473 whole entry, looked up): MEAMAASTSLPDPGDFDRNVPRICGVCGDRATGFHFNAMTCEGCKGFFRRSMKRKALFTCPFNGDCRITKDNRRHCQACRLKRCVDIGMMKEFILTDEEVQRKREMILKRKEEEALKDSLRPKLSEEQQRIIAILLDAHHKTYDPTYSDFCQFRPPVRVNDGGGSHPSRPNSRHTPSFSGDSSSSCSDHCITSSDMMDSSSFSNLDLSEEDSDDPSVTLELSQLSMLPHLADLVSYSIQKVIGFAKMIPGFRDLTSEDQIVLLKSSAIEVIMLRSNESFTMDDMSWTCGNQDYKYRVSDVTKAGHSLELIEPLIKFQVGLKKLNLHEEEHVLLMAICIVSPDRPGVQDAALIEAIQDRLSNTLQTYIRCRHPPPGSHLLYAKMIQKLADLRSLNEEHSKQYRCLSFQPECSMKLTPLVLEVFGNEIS
Sequence of Tumor necrosis factor (Homo sapiens) (P01375 whole entry, looked up): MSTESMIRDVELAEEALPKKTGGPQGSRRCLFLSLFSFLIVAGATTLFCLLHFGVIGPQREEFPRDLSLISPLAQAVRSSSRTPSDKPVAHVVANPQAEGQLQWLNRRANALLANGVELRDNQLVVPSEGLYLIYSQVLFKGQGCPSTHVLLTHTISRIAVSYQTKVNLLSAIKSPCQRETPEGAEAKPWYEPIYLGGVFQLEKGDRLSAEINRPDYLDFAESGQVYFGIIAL
Sequence of Voltage-gated inwardly rectifying potassium channel KCNH2 (Homo sapiens) (Q12809 whole entry, looked up): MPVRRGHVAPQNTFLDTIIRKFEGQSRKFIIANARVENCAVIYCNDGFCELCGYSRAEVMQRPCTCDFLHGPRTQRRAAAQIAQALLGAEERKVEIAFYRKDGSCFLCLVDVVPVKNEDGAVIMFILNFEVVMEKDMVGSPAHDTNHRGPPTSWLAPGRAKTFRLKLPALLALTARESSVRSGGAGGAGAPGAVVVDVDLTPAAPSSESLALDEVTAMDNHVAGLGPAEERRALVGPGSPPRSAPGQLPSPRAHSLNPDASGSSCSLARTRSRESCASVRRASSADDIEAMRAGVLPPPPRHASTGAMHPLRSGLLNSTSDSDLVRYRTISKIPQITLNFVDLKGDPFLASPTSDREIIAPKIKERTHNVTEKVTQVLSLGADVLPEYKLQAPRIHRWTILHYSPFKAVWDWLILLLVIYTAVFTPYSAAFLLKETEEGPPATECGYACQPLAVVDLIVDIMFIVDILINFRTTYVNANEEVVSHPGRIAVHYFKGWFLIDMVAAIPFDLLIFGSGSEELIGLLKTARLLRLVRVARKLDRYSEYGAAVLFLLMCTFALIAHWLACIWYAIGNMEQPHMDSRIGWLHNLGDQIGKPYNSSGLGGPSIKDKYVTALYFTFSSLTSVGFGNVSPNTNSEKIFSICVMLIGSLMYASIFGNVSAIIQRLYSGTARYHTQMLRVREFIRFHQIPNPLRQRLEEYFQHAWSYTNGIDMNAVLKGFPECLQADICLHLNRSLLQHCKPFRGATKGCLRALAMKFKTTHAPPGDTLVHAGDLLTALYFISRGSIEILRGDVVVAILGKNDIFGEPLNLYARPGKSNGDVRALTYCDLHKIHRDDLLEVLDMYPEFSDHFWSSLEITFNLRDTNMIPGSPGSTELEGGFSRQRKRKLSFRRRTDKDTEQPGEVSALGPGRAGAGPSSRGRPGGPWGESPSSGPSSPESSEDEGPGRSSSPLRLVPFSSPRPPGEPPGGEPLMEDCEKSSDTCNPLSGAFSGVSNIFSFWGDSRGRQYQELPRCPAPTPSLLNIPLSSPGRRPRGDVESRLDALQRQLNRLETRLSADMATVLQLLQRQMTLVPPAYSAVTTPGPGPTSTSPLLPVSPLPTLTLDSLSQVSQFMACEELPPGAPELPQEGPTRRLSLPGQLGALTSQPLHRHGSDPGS
Sequence of Estrogen receptor (Homo sapiens) (P03372 whole entry, looked up): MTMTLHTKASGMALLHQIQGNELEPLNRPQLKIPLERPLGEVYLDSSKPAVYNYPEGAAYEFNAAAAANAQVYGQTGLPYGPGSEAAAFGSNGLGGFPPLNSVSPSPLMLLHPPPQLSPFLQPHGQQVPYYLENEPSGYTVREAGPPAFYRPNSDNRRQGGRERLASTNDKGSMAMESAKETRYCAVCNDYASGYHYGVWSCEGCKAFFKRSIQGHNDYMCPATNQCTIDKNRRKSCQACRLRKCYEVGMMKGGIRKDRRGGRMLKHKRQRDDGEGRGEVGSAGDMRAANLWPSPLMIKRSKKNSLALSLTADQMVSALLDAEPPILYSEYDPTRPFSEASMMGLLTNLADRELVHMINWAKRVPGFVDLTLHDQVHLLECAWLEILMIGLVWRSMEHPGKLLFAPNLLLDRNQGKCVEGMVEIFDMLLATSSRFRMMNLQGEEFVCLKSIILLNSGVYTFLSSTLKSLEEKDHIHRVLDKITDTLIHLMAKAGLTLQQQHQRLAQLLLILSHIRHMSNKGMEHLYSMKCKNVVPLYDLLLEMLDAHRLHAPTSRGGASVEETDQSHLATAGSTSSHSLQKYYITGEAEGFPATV
Sequence of Nuclear receptor ROR-gamma (Homo sapiens) (P51449 whole entry, looked up): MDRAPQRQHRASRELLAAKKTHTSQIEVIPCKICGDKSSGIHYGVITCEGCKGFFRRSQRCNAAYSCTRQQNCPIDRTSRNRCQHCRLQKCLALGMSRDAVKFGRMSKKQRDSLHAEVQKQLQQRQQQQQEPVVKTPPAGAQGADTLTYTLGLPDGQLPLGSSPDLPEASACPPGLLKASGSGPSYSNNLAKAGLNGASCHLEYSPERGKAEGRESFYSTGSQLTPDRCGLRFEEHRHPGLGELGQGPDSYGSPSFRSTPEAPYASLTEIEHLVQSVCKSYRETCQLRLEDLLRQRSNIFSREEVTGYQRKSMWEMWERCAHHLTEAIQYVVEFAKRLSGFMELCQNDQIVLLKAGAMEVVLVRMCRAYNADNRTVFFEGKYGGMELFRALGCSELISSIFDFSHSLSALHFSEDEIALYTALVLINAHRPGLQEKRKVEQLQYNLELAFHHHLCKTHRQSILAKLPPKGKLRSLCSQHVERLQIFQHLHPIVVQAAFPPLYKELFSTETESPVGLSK
Sequence of Cytochrome P450 3A4 (Homo sapiens) (P08684 whole entry, looked up): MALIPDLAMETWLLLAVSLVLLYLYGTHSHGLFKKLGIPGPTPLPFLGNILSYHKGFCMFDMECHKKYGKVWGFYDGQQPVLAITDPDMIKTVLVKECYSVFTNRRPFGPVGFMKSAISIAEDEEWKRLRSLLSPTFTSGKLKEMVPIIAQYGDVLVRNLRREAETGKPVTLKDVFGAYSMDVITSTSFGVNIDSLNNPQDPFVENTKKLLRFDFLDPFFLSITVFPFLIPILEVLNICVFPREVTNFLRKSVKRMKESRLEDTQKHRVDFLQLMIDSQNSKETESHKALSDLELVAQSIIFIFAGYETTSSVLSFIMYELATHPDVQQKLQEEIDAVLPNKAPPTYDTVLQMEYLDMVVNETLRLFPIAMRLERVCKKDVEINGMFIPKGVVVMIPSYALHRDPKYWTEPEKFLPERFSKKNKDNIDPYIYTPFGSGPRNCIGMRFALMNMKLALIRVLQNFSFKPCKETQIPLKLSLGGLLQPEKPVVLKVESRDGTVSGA
Sequence of Peroxisome proliferator-activated receptor gamma (Homo sapiens) (P37231 whole entry, looked up): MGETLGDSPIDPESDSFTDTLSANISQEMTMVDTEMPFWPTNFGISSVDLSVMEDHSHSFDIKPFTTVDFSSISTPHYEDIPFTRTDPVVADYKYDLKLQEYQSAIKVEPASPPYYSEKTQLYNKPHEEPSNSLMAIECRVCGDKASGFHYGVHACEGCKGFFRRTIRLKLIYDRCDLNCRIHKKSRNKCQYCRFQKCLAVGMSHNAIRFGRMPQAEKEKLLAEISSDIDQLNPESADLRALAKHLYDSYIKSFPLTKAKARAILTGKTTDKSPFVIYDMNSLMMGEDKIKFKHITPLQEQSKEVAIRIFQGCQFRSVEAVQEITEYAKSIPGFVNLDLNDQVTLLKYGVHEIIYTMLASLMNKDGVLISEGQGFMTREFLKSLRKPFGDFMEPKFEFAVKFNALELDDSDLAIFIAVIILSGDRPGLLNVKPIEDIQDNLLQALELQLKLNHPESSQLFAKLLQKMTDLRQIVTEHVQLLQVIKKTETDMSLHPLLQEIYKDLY

C=C1CC[C@H](O)C/C1=C/C=C1\CCC[C@]2(C)[C@@H]([C@H](C)CCCC(C)C)CC[C@@H]12
active: Potency [1] 27.5 µM | Potency [2] 31.6 µM | Potency [4] 50.1 µM | Potency [5] 39.8 µM
inactive: Potency [3] | Potency [6] | activation [7] 1.86% | Potency [8]

C/C=C/C=C/C=O
active: Potency [1] 29.4 µM | Potency [5] 39.8 µM | Potency [13] 37.6 µM | Potency [14] 29.8 µM
inactive: Potency [3] | Potency [9] | Potency [4] | Potency [10] | outcome [11] | Potency [12] | Potency [6] | activation [7] -1.3% | Potency [8] | outcome [15]

NC(=O)c1ccc([N+](=O)[O-])cc1
inactive: Potency [1] > 92 µM | Potency [16] > 92 µM | Potency [2] | caspase-3 activation [17] 0.417% | Potency [9] | Potency [4] | Potency [5] | Potency [10] | outcome [18] | Potency [12] | Potency [6] | Potency [13] | activation [19] -4.76% | activation [7] -0.545% | Potency [8] | Potency [20] | Potency [14] | outcome [15]

CCN(CC)c1ccc2c(C)cc(=O)oc2c1
active: Potency [12] 44.7 µM | Potency [13] 37.6 µM | Potency [19] 39.8 µM
inactive: Potency [1] > 92 µM | Potency [16] > 92 µM | Potency [2] | Potency [3] | caspase-3 activation [17] 0.453% | Potency [5] | Potency [10] | outcome [11] | Potency [6] | Potency [20] | Potency [14]

CCCCCCCC/C=C\CCCCCCCC(=O)N(CCO)CCO
inactive: Potency [3] | Potency [4] | Potency [12] | activation [19] -2.93% | activation [7] 3.7% | Potency [8] | Potency [14]
active: Potency [1] 68.3 µM | caspase-3 activation [2] 96.6%

Cc1c2ccccc2c(C)c2c1ccc1ccccc12
inactive: Potency [2] | Potency [3] | caspase-3 activation [17] 2.33% | Potency [5] | Potency [10] | outcome [11] | Potency [6] | Potency [8]
active: Potency [1] 36.6 µM | Potency [13] 10.6 µM and 24.3 µM | Potency [19] 44.7 µM | Potency [20] 13.3 µM

Reference: PubChem BioAssay (NCATS)
